# The list is not random: actives were taken first. Their share in the collection is about 19%.
# Pf growth 96h = P. falciparum growth inhibition at 96 hour, primary screen for plastid delayed-death inhibitors. Potency, µM (doses to about 28.7 µM), without a hit: top-dose activity change, negative = inhibition, most hits filed as inhibitors. AID 504834. P. falciparum luciferase reporter growth, 96 h. 6.9% of 320,000 active; also: potency is read from the fitted curve at half-maximal effect; % is scaled to controls: 0 for no effect and ±100 for the full control effect
#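 Two parasite generations (96 h, 37 C, 5% CO2) of compound exposure in infected erythrocytes (0.05% parasitemia, 2% hematocrit). Luciferase-reporter P. falciparum; decreased luminescence indicates inhibited growth, aimed at apicoplast-acting delayed death.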
# CHX counter = counter-screen for Shiga toxin inhibitors: cycloheximide protein synthesis inhibition; max response, %; cell reporter, cycloheximide protein synthesis inhibition counterscreen; AID 2314; 12% of 300,000 active; in the data active = max response mostly above about 13%, no sharp cut-off; inactive = mostly below about 14%; also: read at 38.3 µM for the half of the compounds with a filed dose; 0% is about no effect
# Shiga inhibitor = Shiga toxin inhibition | Vero cells, Shiga toxin protein synthesis inhibition reporter | inhibition, % at 38.7 µM | 9.2% of 290,000 active; in the data active = inhibition mostly above about 28%, no sharp cut-off; inactive = mostly below about 43%; also: 0% is about no effect
# Marburg entry inh = inhibitors of Marburg virus binding or cell entry. Marburg virus pseudotyped entry inhibition, cell reporter. Potency, µM (series often up to 37.8 µM), for the others: at the highest dose activity change, negative = inhibition, usual class: inhibitors. 1.8% of 300,000 active; calls by dose curve; tested in HEK293 cells; also: potency is read from the fitted curve at half-maximal effect; % is scaled to controls: 0 for no effect and ±100 for the full control effect
# Lassa entry inh = Lassa virus entry inhibition; Lassa virus pseudotype entry inhibition, cell reporter; Potency, µM (doses to about 37.9 µM), for inactives: at the highest dose activity change, negative = inhibition, hits mostly inhibitors; 1.2% of 300,000 active; calls by dose curve; tested in HEK293 cells; also: potency is read from the fitted curve at half-maximal effect; % is scaled to controls: 0 for no effect and ±100 for the full control effect; nearly all actives have a fitted effect of over 50% in size
# Pf growth 48h = P. falciparum growth inhibition at 48 hours (one generation). Potency, µM (doses to about 28.7 µM), for the others: at the top dose activity change, negative = inhibition, most hits filed as inhibitors. AID 504832. 5.9% of 310,000 active. P. falciparum luciferase growth in erythrocytes, 48 h; also: potency is read from the fitted curve at half-maximal effect; % is scaled to controls: 0 for no effect and ±100 for the full control effect
#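 First compound was added to culture medium, then infected red cells at 0.1% parasitemia and 2% hematocrit (final). After incubation at 37 C under 5% CO2, luciferase detection reagent was dispensed and light output recorded.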
# Numbers without * were called inactive; ? = inconclusive; . = no result given; [ ] = remark or other dose. Unless noted, calls follow the shape of the dose curve; as a rule, active = well fitted inhibition curve with a large enough effect; inconclusive = small, poorly fitted or top-dose-only effect, or another doubt; inactive = no such curve, though single readings can be large or run the other way.
SMILES,Pf growth 96h,CHX counter,Shiga inhibitor,Marburg entry inh,Lassa entry inh,Pf growth 48h
CC1Oc2ccccc2N(CC(=O)NCc2ccccc2)C1=O (stereo not given),?,31.3*,105.3*,.,.,185.5%
CNC(=O)COC(=O)c1cc2c(s1)CCCC2,25.6%,23.7*,46.8,8.1%[46.1 µM],2.5%,14.4%
COCC(=O)Nc1cc(C)cn(Cc2ccccc2Cl)c1=O,0.0828µM*,-2.2,.,-19.5%,8.3%,0.0%
CSc1ccc(CN(C)C(=O)c2ccc(S(=O)(=O)Nc3ccccc3)cc2)cc1,?,.,.,?,0.8%[46.1 µM],?
CCOC(=O)c1ccc(-c2cc(C)no2)[nH]1,62.6%,9.9,41.9*,-22.2%,-22.8%,64.7%
Oc1cc2c(cc1CN1CCc3ccccc3C1)OCO2,?,2.0,-8.1,-0.4%[46.1 µM],24.2%[46.1 µM],-7.3%
CC(=O)c1sc(Nc2ccc(C)cc2)nc1C,-5.0%,14.5,13.1,12.7%[46.1 µM],2.1%,29.3%
CCOc1ccc(NC(=S)NCc2ccc3c(c2)OCO3)cc1,?,9.1*,22.5,-7.8%[46.1 µM],3.8%,?
CCc1cccc(C)c1NC(=O)Nc1ccc2c(c1)OCO2,56.6%,7.1,23.1,14.5%,13.9%,15.3%
CCOc1ccc2[nH]c(C(=O)N/N=C/c3cc(OC)c(OC)c(OC)c3)cc2c1,11.7µM*,-1.6,12.7,?,?,.
O=C(NC(=S)NCCC1=CCCCC1)c1ccccc1Br,?,27.0*,9.1,?,?,?
CCC(=O)c1ccc(OCC(O)Cn2nnc3ccccc32)cc1 (stereo not given),24.6%,44.9*,64.8*,?,27.4%,115.2%
Oc1ccc(Cc2ccccc2)c2cccnc12,.,.,.,?,-29.5%[46.1 µM],.
O=C1NC(c2ccccc2)=C(c2ccccc2)C1=O,10.4µM*,1.1,-6.5,1.6%,1.5%,16.5%
O=C(Nc1ccccc1F)Oc1cccc(OC(=O)Nc2ccccc2F)c1,145.0%,45.5*,100.7*,.,.,127.1%
CCc1noc(C)c1C(=O)NNC(=O)c1ccc(Br)cc1,20.5%,.,.,-0.1%,11.2%,?
CSc1ccc(CN(C)CC(=O)Nc2ccc(C)cc2Br)cc1,?,-3.1,12.7,?,-17.9%,13.8%
c1ccc2c(-c3[nH]ncc3CNCCCn3ncc4ccccc43)cccc2c1,12.1%,-1.0,4.8,?,?,14.7µM*
O=C(C1CC(c2ccc(F)cc2)=NO1)N1CCc2ccccc2C1 (stereo not given),0.0%,21.2,32.9,.,.,.
COc1cccc(-c2noc(C3CCCN(C(=O)c4ccc(F)cc4F)C3)n2)c1 (stereo not given),269.9%,1.2,30.9,.,.,10.6%
COc1ccc(NC(=S)N2CCCC(c3nc4ccc(C)cc4[nH]3)C2)cc1 (stereo not given),?,8.8,18.5,-21.6%,?,-3.5%
O=C(NCCCn1ccnc1)/C(=C\c1ccco1)NC(=O)c1ccco1,22.8%,14.4,-2.3,16.6%,1.8%,4.5%
COc1cc(-c2cc(C(=O)Nc3ccc(S(N)(=O)=O)cc3)c3ccccc3n2)cc(OC)c1OC,?,-1.2,-4.6,-39.8%[46.1 µM],?,?
COC(=O)C1=C(C(=O)OC)[C@@H]2N(C)c3ccc(OC)cc3[C@@]23C[C@@H](C(=O)OC)N(S(=O)(=O)c2ccc(OC)cc2)C3=N1,?,-3.3,-2.2,.,.,9.28µM*
O=C(CCc1nnc(CCCCc2ccccc2)o1)NCc1cc(F)ccc1F,26.4%,0.7,-12.8,?,-1.4%,-3.9%
SMILES,Pf growth 96h,CHX counter,Shiga inhibitor,Marburg entry inh,Lassa entry inh,Pf growth 48h
CC(=O)NNc1ncnc2ccccc12,25.3%,8.3,2.8,.,.,22.6%
COc1ccc(C(C)(C)C)cc1NS(=O)(=O)c1cccc2cccnc12,-27.8%,-2.4,-4.4,?,?,0.0%
O=[N+]([O-])c1ccc(-c2cnc(NO)nc2)cc1,?,-2.1,3.6,-25.8%,4.6%,11.7µM*
c1ccc2c(SCc3cn4ccccc4n3)nncc2c1,-8.2%,38.3*,75.9,1.2%,5.8%,34.9%
OC(c1nc2ccccc2[nH]1)C(O)c1nc2ccccc2[nH]1 (stereo not given),?,21.1*,.,0.2%,0.9%,-9.1%
O=S(=O)(Nc1nc2ccccc2[nH]1)c1ccc(Cl)cc1,?,1.7,-7.7,-1.4%,10.7%,-3.7%
CC(Nc1ncnc2ccccc12)c1ccccc1 (stereo not given),-35.9%,-2.5,-6.8,?,?,-2.5%
COc1ccccc1/C=C/C(C)=O,-18.4%,-1.0,1.5,?,?,5.8%
Clc1ccc(-n2nnnc2SCc2cn3ccccc3n2)cc1,?,1.1,-7.3,-6.1%,-3.3%,.
CCN(CC)C(=O)c1cc2c(=O)oc3ccccc3c2s1,5.5%,27.4*,34.2*,13.6%,-8.6%[14.3 µM],19.1%
NC(=O)Cc1ccc(Nc2nnc(-c3ccccc3)c3ccccc23)cc1,-21.9%,10.3*,11.9,-14.4%[46.1 µM],16.7%[46.1 µM],3.9%
CC1(C)CC2(CCO1)OC(=O)CC2C(=O)Nc1cccc2ccccc12 (stereo not given),201.2%,11.3,0.9,12.9%,11.7%,.
COc1ccccc1N(CC(=O)Nc1ccccc1C(=O)NCC(C)C)S(C)(=O)=O,.,4.6,-19.0,3.5%,2.6%,8.28µM*
COc1ccc(CN(C#N)c2nc(C)cc(C)n2)cc1,7.38µM*,7.0,-3.2,.,.,?
CCC(C(=O)O/N=C(\N)c1cccc(C)c1)c1ccccc1 (stereo not given),28.1%,23.8*,114.7,-0.5%,2.0%,.
CC1=CCC(/C=N\Nc2nnc3c(n2)[nH]c2ccccc23)CC1 (stereo not given),?,76.2*,55.3*,30.4%,2.6%,68.9%
CC(OC(=O)c1ccc(S(=O)(=O)N2CCCCC2)cc1)C(=O)NC1CCCCC1C (stereo not given),-6.7%,-3.1,-17.9,-2.8%,0.2%,99.7%
CC(NC(=O)CCNS(=O)(=O)c1cccc2nsnc12)c1ccccc1 (stereo not given),2.94µM*,-2.6,23.7,18.4%[46.1 µM],3.9%,6.5%
Cc1nn(Cc2ccccc2)c2c1C(c1ccncc1)C(C#N)=C(N)O2 (stereo not given),?,-1.2,19.1,?,12.2%,-16.6%
